The list is not random: actives were taken first. Their share in the collection is about 2.1%.
TDP-43 yeast inh = TDP-43 toxicity inhibition in yeast; TDP-43 expressing yeast growth rescue, BacTiter-Glo, 24 h; Potency, µM (titrated, usually from 46.1 µM), for the others: top-dose growth rescue (activation), usual class: activators; AID 652104; hit rate 1.8% among 410,000; also: % of control where 0% means no effect; nearly all actives have a fitted effect of over 50% in size
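Cell-based yeast growth screen: TDP-43 expression induced in galactose, inoculum OD600=0.02 after raffinose pregrowth to mid-log. Read-out BacTiter-Glo luminescence at 24 hr, 30 deg C; inhibition of toxicity seen as signal increase.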
Abeta yeast res = compounds reversing amyloid beta toxicity in yeast; yeast expressing A-beta42, growth rescue, OD600, 48 h; response scale: 0% DMSO, 100% iron-clioquinol control; hit rate 0.063% among 410,000; AID 1347071; Potency, µM (titrated, usually from 46.1 µM), actives largely listed as activators; also: nearly all actives have a fitted effect of over 55% in size
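Growth rescue measured by 600 nm absorbance after 48 h yeast culture at 30 C with compound. Values normalized between DMSO and an equimolar ferric chloride plus clioquinol control.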
FUS yeast rescue = suppressors of FUS proteinopathy in yeast. S. cerevisiae FUS-expressing, growth rescue, OD600, 24 h. Potency, µM (series often up to 76.6 µM), most hits filed as activators. hit rate 0.24% among 390,000;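 also: plate controls were DMSO vehicle for no effect and reference control for full effect; nearly all actives have a fitted effect of over 55% in size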
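Toxicity suppression screen in FUS-yeast. Cells induced with 2% galactose, starting OD 0.005, treated 24hr at 30C with compounds at multiple final concentrations; growth by OD600.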
aSyn yeast inh = rescues yeast growth from alpha-synuclein toxicity. Yeast expressing alpha-synuclein, growth rescue, BacTiter-Glo, 24 h. Potency, µM (doses to about 46.1 µM), for the others: at the highest dose growth rescue (activation), most hits filed as activators. hit rate 0.14% among 370,000. AID 652106; also: % of control where 0% means no effect; nearly all actives have a fitted effect of over 65% in size
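Rescue of yeast growth: cells expressing toxic alpha-synuclein, induced in galactose at OD600 0.02, incubated with compound 24 h at 30 C. ATP luminescence quantified growth; inhibitors of toxicity appear as activators.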
TSG101-PTAP inh = blocks PTAP/TSG101 interaction to inhibit HIV-1 budding. Fluorescence polarization, FITC-PTAP peptide / Tsg101 binding. 340,000 tested, under 10 active. AID 493005. Potency, µM (highest dose often 115 µM), for the others: top-dose activity change, negative = inhibition, most hits filed as inhibitors; active = well fitted inhibition curve with a large enough effect in the main read-out, with a control signal flat, not every such curve was filed as active; inconclusive = small, poorly fitted or top-dose-only effect, or effect the other way, or a change in a side signal; inactive = no such curve, though single readings can be large or run the other way; also: % of control where 0% means no effect
Target sequence (Q99816 whole entry, looked up): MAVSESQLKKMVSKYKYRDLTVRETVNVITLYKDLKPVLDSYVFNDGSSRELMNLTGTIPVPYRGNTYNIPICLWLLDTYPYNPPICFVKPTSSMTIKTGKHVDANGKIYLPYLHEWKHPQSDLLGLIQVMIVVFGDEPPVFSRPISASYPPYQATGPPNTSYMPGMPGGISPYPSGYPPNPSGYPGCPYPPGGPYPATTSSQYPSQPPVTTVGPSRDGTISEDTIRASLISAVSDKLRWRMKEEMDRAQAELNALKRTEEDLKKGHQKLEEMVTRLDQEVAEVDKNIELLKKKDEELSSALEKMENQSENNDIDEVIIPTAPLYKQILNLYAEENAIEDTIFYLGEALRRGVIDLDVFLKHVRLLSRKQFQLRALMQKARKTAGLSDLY
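Compounds were pin-transferred onto Tsg101 binding domain (10 uM final) in HEPES pH 7.5 buffer, then FITC-PTAP peptide was added at 50 nM final. After 20 min at RT, polarization reported peptide displacement across a qHTS concentration series.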
* = called active by the depositor; i = inactive; ? = inconclusive; / = no result given; [ ] = another dose, or the depositor's remark. Unless noted, calls follow the shape of the dose curve; as a rule, active = well fitted curve in the direction sought with a large enough effect; inconclusive = small, poorly fitted or top-dose-only effect, or another doubt; inactive = no such curve, though single readings can be large; an effect the other way counts as inactive or inconclusive. Potency is read from the fitted curve at half-maximal effect.

SMILES | TDP-43 yeast inh | Abeta yeast res | FUS yeast rescue | aSyn yeast inh | TSG101-PTAP inh
COc1cc2c(cc1OC)/C(=C/C(=O)c1ccccc1F)NCC2 | 10.4% | i | i | 8.9% | 5.6%
Cc1cc(=O)[nH]c(-n2nc(C)cc2C)n1 | ? | ? | i | 28.2µM* | -2.0%
NC(=O)C1CCN(C(=S)c2ccc(-c3ccc(Br)cc3)o2)CC1 | -8.0% | i | i | -5.5% | -5.3%
Cc1nc(-c2ccccc2)sc1C(=O)Nc1ccccc1F | 12.6µM* | i | i | -0.1% | -0.3%
COc1ccc(-c2cn3nc(SCC(=O)Nc4ccc(C)c(Cl)c4)ccc3n2)cc1 | 13.8%[9.22 µM] | i | i | / | /
O=C(CCl)N1N=C(c2cccs2)CC1c1ccco1 (configuration not stated) | 22.4µM* | i | i | 9.1% | -0.8%
S=C(Cc1ccccc1)Nc1ccccc1 | 8.91µM* | i | / | 1.5% | 0.3%
O=C(Oc1ccc(Cl)c2cccnc12)c1cccnc1 | 11.2µM* | i | i | 27.9% | -0.6%
CN1C(=O)/C(=N\OC(=O)c2cccc3ccccc23)c2ccccc21 | 17.8µM* | i | i | ? | 0.0%
O=C(NCCc1csc(-c2ccccc2)n1)c1ccc(Br)o1 | 22.4µM* | i | i | 6.0% | -4.6%
O=S(=O)(/C=C/c1ccccc1)NCc1ccccc1Cl | 11.2µM* | i | i | 12.2% | -10.3%
Fc1ccccc1-n1ncc2c1ncn1nc(Cc3ccccc3)nc21 | 10µM* | i | i | / | /
Cc1ccc(S(=O)(=O)c2nnn3c2nc(N(C)Cc2ccccc2)c2cc(Cl)ccc23)cc1C | 11.6% | i | i | / | /
O=C(Nc1cccc(C(F)(F)F)c1)Nc1ccon1 | 20µM* | i | i | -11.1% | -2.8%
COc1cccc(-c2cn3c(n2)sc2cc(C(=O)NCCc4ccc(OC)c(OC)c4)ccc23)c1 | 20.7% | i | i | / | /
O=C(Nc1ccc2oc(-c3ccccc3)nc2c1)c1cccnc1 | -20.4% | i | i | -7.2% | -7.1%
S=C(Nc1ccccc1Oc1ccccc1)Nc1cccc(Cl)c1Cl | 22.4µM* | i | / | -5.8% | -5.1%
COc1ccc(-c2nc(C)c(CCNS(=O)(=O)c3cc(Cl)ccc3Cl)s2)cc1 | 25.1µM* | i | ? | ? | /
CCCCCc1ccc(-c2ccc(=O)[nH]n2)cc1 | 17.8µM* | i | i | 1.7% | -29.9%
COc1ccc(S(=O)(=O)Nc2cccc3c2O[C@H](CN(C)Cc2ccc(-c4ccccc4)cc2)[C@@H](C)CN([C@H](C)CO)C3=O)cc1 | -0.6% | i | 25.1µM* | -1.0% | -1.3%
O=C(/C=C/c1ccnc2ccccc12)c1cccs1 | 3.55µM* | i | i | 1.8% | -3.1%
COC(=O)c1sccc1S(=O)(=O)N1CCN(c2cccc(C)c2)C(C)C1 (configuration not stated) | 14.1µM* | i | i | / | /
COc1ccc(CCNC(=O)Cc2c(C)c3cc4c(C)coc4cc3oc2=O)cc1OC | 6.1% | i | i | / | /
c1ccc(-c2cccc(CNc3nc(-c4ccccn4)nnc3-c3ccccc3)c2)cc1 | / | / | 31.6µM* | / | /
COC(=O)c1ccccc1NC(=O)c1ccc2c(c1)CCN2S(=O)(=O)c1ccc(Cl)cc1 | 15.3% | i | i | / | /
SMILES | TDP-43 yeast inh | Abeta yeast res | FUS yeast rescue | aSyn yeast inh | TSG101-PTAP inh
COc1cc(Cl)c(C)cc1Nc1ncnc2c1nc1n2CCCC1 | 0.0% | i | i | / | /
CSc1ccccc1NC(=S)NC1CCCC1 | 27.4% | ? | i | 1.6% | -5.1%
O=C(CSc1nnc(-c2ccccn2)n1-c1ccccc1)Nc1cccc2ccccc12 | / | / | i | / | /
Cc1cccc(OC(=O)c2cc(-c3ccc4c(c3)OCCO4)on2)c1C | -2.6% | i | i | / | /
C/C(=N/OC(=O)c1ccccc1Br)c1ccc(C)cc1 | 14.1µM* | i | i | -17.8% | -2.6%
O=C(O)C1CCCCC1C(=O)Nc1ccc2c(c1)OCCO2 (configuration not stated) | -12.7% | i | i | -9.6% | -4.5%
CCOC(=O)c1nc(N2CCN(C(=O)OCC)CC2)c2c3c(sc2n1)CCCC3 | -14.2% | i | i | 15.8µM* | -3.1%
CCn1c(CNC(=O)c2ccc(OC)cc2)nnc1SCC(=O)Nc1ccc(C)cc1 | 0.0% | i | i | / | /
Cc1cccc(NC(=O)c2sc(-n3nc(C)c(CCC(C)C)c3C)nc2C)c1 | 8.3% | i | i | / | /
CC(=O)NC(c1ccc(Cl)cc1Cl)c1ccc2cccnc2c1O (configuration not stated) | 31.6µM* | ? | i | ? | -3.7%
COc1ccc(S(=O)(=O)NCCc2sc(-c3cccc(F)c3)nc2C)cc1 | 25.1µM* | i | i | / | /
COc1ccc(CN2C(=O)C(CC(=O)NC3CCCC3)CC(C(=O)N(C)C)=C2C)cc1 (configuration not stated) | 0.0% | i | i | -0.5% | /
COc1ccc(S(=O)(=O)Nc2cccc3c2O[C@H](CN(C)S(=O)(=O)c2ccccc2)[C@@H](C)CN([C@H](C)CO)C3=O)cc1 | 8.4% | i | 15.8µM* | -2.1% | -2.9%
COc1ccc(C(C#N)=Cc2cccc(OC)c2OC)cc1 | 17.8µM* | i | i | -22.6% | /
O=[N+]([O-])c1ccc(Oc2cccc(C(F)(F)F)c2)nc1 | 23.5% | i | i | -8.2% | -1.5%
NC(=S)Nc1ccc2c(c1)OCO2 | 4.6% | i | i | 0.7% | 0.8%
CCOC(=O)C1=NN(C(=O)c2ccc(OC)cc2)C(O)(c2ccc(Cl)cc2)C1 (configuration not stated) | ? | ? | ? | ? | -2.9%
Cc1ccc(C(=O)N/C(=C/c2ccco2)C(=O)Nc2cccc(C)c2)cc1 | 4.9% | i | 31.6µM* | 9.1% | -6.7%
Cc1cccc(NC(=O)c2c(NC(=O)c3ccccc3)sc3c2CCCC3)c1 | 3.3% | i | i | -4.9% | /
Cc1cc(OCC(=O)NNC(=S)NC(=O)c2ccc(Br)o2)ccc1Cl | 20µM* | ? | i | ? | -3.6%
COc1ccc(NC(=O)C2CCN(S(=O)(=O)c3cccc(-c4noc(C)n4)c3)CC2)cc1OC | 13.3% | i | i | / | /
Ic1ccc(Nc2nc(NCCN3CCOCC3)nc(N3CCOCC3)n2)cc1 | / | / | / | 1.9% | /
CCc1ccc(-c2ccc(C(=O)O)cc2)nc1 | 35.5µM* | i | i | 5.8% | -0.6%
